# Results as given in PubChem BioAssay (NCATS).
# Records with an inconclusive call do not appear. The source made the active and inactive calls. Calls come from the whole dose curve; as a rule, active = well fitted inhibition curve with a large enough effect; inconclusive = small, poorly fitted or top-dose-only effect; inactive = no such curve, though single readings can be large or run the other way.
# Target: Retinaldehyde dehydrogenase 3 (Homo sapiens) (UniProt P47895)
# Assay: qHTS for Inhibitors of the Aldehyde Dehydrogenase Family (ALDH1A3) Primary screen (AID 2061315);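 note: plate controls were DMSO vehicle for no effect and reference inhibitor for full effect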
# Details: ALDH inhibition qHTS; series mostly up to 56 µM; activity change, negative = inhibition: at the top concentration
row,SMILES,"activity change, negative = inhibition"
1,CCC1CC2C(C)=CC3CCCCC3C2(C)C2(OC(=O)C(C)(O)OC2=O)O1 (stereo not given),-4.74% (inactive)
2,C=C1C(=O)O[C@H]2[C@H]1[C@@H](OC(=O)C(C)CO)C[C@@]1(C)[C@H](O)CCC(=O)[C@H]21 (stereo not given in full),-8.63% (inactive)
3,C[C@@H]1CC[C@]2(C(=O)O)CC[C@]3(C)C(=CCC4[C@]5(C)C(CC[C@]43C)C(C)(C)[C@@H](O)[C@H](O)[C@@H]5O)C2[C@]1(C)O (stereo not given in full),-3.59% [at 28 µM] (inactive)
4,C/C=C(\C)C(=O)OC[C@H]1O[C@@H](O[C@H]2[C@@H](O[C@H]3O[C@H](COC(=O)/C(C)=C/C)[C@@H](O)[C@H](O)[C@H]3O[C@@H]3O[C@H](COC(=O)/C(C)=C/C)[C@@H](O)[C@H](OC(=O)/C(C)=C/C)[C@H]3O)O[C@H](COC(=O)/C(C)=C/C)[C@@H](O)[C@@H]2O)[C@H](O)[C@@H](O)[C@@H]1O,-6.4% [at 16.9 µM] (inactive)
5,Nc1nc2c(ncn2CCC(CO)CO)c(=O)[nH]1,0.891% (inactive)
6,CC1=C(C)C(=O)OC(C(C)C2CCC3C4CC=C5CC(OC6OC(COC7OC(CO)C(O)C(O)C7O)C(O)C(O)C6O)CC(O)C5(C)C4CCC23C)C1 (stereo not given),-0.418% [at 16.9 µM] (inactive)
7,CC1CCCC[C@H]2C(=O)C=C[C@H](O)[C@@H]2CC(=O)O1 (stereo not given in full),-4.67% (inactive)
8,C=C1CC[C@@H]2[C@](C)(CO[C@@H]3O[C@H](CO)[C@@H](O)[C@H](O)[C@H]3O)[C@H](O)CC[C@@]2(C)[C@@H]1C/C=C1/C(=O)OC[C@H]1O,-18.6% [at 28 µM] (inactive)
9,C[C@@H](Cc1cc2c(c(C(N)=O)c1)N(CCCO)CC2)NCCOc1ccccc1OCC(F)(F)F,-28.4% (inactive)
10,C=C1[C@H](OC(C)=O)[C@H]2[C@@H](OC(C)=O)[C@](C)(OC(C)=O)C[C@]2(OC(C)=O)C(=O)[C@H](C)/C=C/C(C)(C)C(=O)[C@H](OC(=O)C(C)C)[C@H]1OC(C)=O,1.41% [at 16.9 µM] (inactive)
